Source: PubChem BioAssay (EPA / NIEHS)
“And” between values parts separate entries of the source, which are not always exact repeats. Identical values can stand only once. Inconclusive results are not listed. Some compounds were tested as several samples or in several runs, with calls that do not always agree. The source made the active and inactive calls. The calls were made as follows, unless noted: active = hit-call score of the fitted dose curve at least 0.9, where 1 is the maximum; inactive = score below 0.9.

Key:
[1] = biological target: Estrogen receptor (Homo sapiens) (UniProt P03372); experiment: ATG_ERa_TRANS: Attagene TRANS-FACTORIAL HepG2 Assay for human Estrogen Receptor alpha (ERa) (AID 2282970; active = hit-call score of the fitted dose curve at least 0.9, where 1 is the maximum); conditions: HepG2 Attagene TRANS ERa GAL4 reporter, mRNA
Estrogen receptor (Homo sapiens), sequence (P03372 whole entry, looked up, the tested form may be a part): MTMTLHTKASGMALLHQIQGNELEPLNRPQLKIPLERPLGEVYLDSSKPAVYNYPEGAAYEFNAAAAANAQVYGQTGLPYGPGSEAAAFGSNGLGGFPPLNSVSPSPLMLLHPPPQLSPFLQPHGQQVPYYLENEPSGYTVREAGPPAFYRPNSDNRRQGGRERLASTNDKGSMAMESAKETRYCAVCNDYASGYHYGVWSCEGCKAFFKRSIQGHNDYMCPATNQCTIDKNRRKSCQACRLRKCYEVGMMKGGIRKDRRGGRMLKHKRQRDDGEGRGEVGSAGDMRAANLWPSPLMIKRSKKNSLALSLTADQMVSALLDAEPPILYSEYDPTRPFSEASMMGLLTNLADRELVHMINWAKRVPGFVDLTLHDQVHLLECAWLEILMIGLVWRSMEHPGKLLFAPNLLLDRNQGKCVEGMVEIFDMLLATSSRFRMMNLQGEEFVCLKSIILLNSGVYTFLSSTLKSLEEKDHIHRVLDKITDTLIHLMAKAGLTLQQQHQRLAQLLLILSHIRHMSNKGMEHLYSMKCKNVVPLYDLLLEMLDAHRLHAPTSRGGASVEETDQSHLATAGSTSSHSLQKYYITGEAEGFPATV
In short: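 Gal4-fusion ERa transactivation, measured as reporter transcript level in transiently transfected HepG2 cells. Exposure 24 h; RT-PCR plus capillary electrophoresis with fluorescence detection.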

[2] = biological target: Androgen receptor (Homo sapiens) (UniProt P10275); experiment: ATG_AR_TRANS: Attagene TRANS-FACTORIAL HepG2 Assay for human Androgen Receptor (AR) (AID 2282973; active = hit-call score of the fitted dose curve at least 0.9, where 1 is the maximum); conditions: HepG2 Attagene TRANS-FACTORIAL AR reporter transcription
Androgen receptor (Homo sapiens), sequence (P10275 whole entry, looked up, the tested form may be a part): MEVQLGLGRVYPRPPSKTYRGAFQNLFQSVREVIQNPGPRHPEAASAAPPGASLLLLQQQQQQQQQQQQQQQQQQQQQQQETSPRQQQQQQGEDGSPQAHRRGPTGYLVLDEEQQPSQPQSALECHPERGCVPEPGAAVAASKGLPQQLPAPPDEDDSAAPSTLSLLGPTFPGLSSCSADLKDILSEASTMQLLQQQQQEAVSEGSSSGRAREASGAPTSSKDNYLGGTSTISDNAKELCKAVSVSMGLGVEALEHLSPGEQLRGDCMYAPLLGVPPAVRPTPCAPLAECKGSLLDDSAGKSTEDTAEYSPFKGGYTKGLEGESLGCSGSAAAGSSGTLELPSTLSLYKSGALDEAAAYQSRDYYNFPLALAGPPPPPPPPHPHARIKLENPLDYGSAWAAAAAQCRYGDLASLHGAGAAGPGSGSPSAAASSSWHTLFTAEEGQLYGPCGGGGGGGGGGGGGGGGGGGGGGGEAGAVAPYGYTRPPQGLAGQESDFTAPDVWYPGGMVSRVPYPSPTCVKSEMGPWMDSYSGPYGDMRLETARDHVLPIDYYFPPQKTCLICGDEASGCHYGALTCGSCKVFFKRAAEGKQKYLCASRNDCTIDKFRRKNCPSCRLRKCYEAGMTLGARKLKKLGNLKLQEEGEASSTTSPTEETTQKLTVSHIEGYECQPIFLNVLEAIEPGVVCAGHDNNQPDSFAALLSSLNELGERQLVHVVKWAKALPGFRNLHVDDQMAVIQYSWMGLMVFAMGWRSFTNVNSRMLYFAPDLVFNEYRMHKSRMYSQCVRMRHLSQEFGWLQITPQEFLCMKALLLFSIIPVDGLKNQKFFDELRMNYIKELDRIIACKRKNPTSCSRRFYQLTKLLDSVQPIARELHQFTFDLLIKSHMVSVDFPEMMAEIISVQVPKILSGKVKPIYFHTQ
In short: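 HepG2 cells transiently transfected with AR-Gal4 chimera and GAL4-UAS reporter units; chemical exposure 24 h. Reporter mRNA quantified by RT-PCR with fluorescent labelling and capillary electrophoresis; gain-of-signal fitted against DMSO.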

[3] = biological target: human Peripheral-type Benzodiazepine Receptor (PBR), TSPO (gene 706) (UniProt P30536); experiment: NVS_MP_hPBR: NovaScreen (NVS) Membrane Protein Assay for human Peripheral-type Benzodiazepine Receptor (PBR) (AID 2283331; active = hit-call score of the fitted dose curve at least 0.9, where 1 is the maximum;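 also: hits reduce radioligand binding relative to DMSO baseline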)
human Peripheral-type Benzodiazepine Receptor (PBR), TSPO (gene 706), sequence (P30536 whole entry, looked up): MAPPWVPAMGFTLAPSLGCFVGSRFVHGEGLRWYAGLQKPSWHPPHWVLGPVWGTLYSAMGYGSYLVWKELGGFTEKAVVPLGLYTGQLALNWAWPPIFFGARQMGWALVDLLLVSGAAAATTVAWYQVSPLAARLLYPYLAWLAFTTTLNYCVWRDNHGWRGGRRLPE
In short: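 Cell-free binding to human colonic membrane preparations measured by filter-based scintillation counting after 1 h. Compounds first run at 25 uM in duplicate, then concentration series for actives; signal loss against DMSO baseline.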

[4] = CEETOX_H295R_MTT_cell_viability: Viability Assessment in the CeeTox HT-H295R MTT Assay (AID 2283718);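 as to AC50: curve fitted both ways so AC50 may mark viability loss or gain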
In short: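 MTT reduction (0.5 mg/ml, 4 h at 37 C; absorbance at 570 and 650 nm) gave viability as background-corrected percent change versus controls. H295R cells had 48 h forskolin (10 uM) prestimulation, then 48 h chemical exposure at 0.1% DMSO.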

[5] = read-out: Secreted IgG (sIgG), gene 3500; experiment: BSK_BT_sIgG: BioMAP Diversity Plus: BT Assay for Secreted IgG (sIgG) Biomarker Activity (AID 2284226); conditions: primary human B cells with PBMC
In short: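 Human B cell/PBMC co-culture; compound exposure 24 h; sIgG by ELISA; gain-of-signal fit vs DMSO baseline.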

[6] = read-out: Tumor necrosis factor (Homo sapiens) (UniProt P01375); experiment: BSK_BT_xTNFa: BioMAP Diversity Plus: BT Assay for Tumor necrosis factor alpha (TNF-alpha) Biomarker Activity (AID 2284230); conditions: primary human B cells with PBMC
In short: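 Compounds were added to a B cell plus PBMC co-culture, and after 24 h secreted TNF-alpha was quantified with Luminex xMAP technology, with responses fitted upward from the DMSO control.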

[7] = read-out: Vascular cell adhesion molecule 1 (VCAM1), VCAM1 (gene 7412); experiment: BSK_MyoF_VCAM1: BioMAP Diversity Plus: MyoF Assay for Vascular cell adhesion molecule 1 (VCAM1) Biomarker Activity (AID 2284231); conditions: primary human lung fibroblasts
In short: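 Primary human lung fibroblasts (BioMAP MyoF system) dosed with chemical, VCAM-1 measured by ELISA 24 hours later. Fitted in the positive direction against DMSO; parallel SRB staining assessed cytotoxicity.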

[8] = read-out: Collagen I, COL1A1 (gene 1277); experiment: BSK_MyoF_CollagenI: BioMAP Diversity Plus: MyoF Assay for Collagen I Biomarker Activity (AID 2284238); conditions: primary human lung fibroblasts
In short: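 Primary human lung fibroblasts (MyoF system) treated 24 h; Collagen I quantified by ELISA and fitted in positive direction against DMSO. Parallel SRB total-protein staining assessed overt cytotoxicity.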

[9] = read-out: Actin alpha 1 (ACTA1), ACTA1 (gene 58); experiment: BSK_MyoF_ACTA1: BioMAP Diversity Plus: MyoF Assay for Actin alpha 1 (ACTA1) Biomarker Activity (AID 2284244); conditions: primary human lung fibroblasts
In short: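 ELISA read-out of a-SMA in primary human lung fibroblast cultures, 24 h post-dosing. Activity scored in the positive direction versus DMSO baseline.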

[10] = read-out: Interleukin 2 (IL2), IL2 (gene 3558); experiment: BSK_BT_xIL2: BioMAP Diversity Plus: BT Assay for Interleukin 2 (IL2) Biomarker Activity (AID 2284245); conditions: primary human B cells with PBMC
In short: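 Readout: supernatant IL-2 via Luminex xMAP after 24 h chemical dosing of a B cell/PBMC primary human co-culture. DMSO serves as negative control and baseline; increases in signal were fitted.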

[11] = read-out: Basic fibroblast growth factor (bFGF), FGF2 (gene 2247); experiment: BSK_MyoF_bFGF: BioMAP Diversity Plus: MyoF Assay for Basic fibroblast growth factor (bFGF) Biomarker Activity (AID 2284246); conditions: primary human lung fibroblasts
In short: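 Primary human lung fibroblast culture, 24 h compound exposure; ELISA read-out of bFGF. Positive-direction fit vs DMSO baseline. Cytotoxicity: SRB stain (0.1% SRB, 10% TCA fixation, 560 nm) in parallel wells.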

[12] = read-out: Plasminogen activator inhibitor-1 (PAI1), SERPINE1 (gene 5054); experiment: BSK_MyoF_PAI1: BioMAP Diversity Plus: MyoF Assay for Plasminogen activator inhibitor-1 (PAI1) Biomarker Activity (AID 2284256); conditions: primary human lung fibroblasts
In short: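 Primary human lung fibroblasts treated with chemical for 24 h; PAI-1 levels quantified by ELISA relative to DMSO. Cytotoxicity was assessed in parallel cultures by SRB total-protein staining (0.1% SRB after 10% TCA fixation, 560 nm).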

[13] = read-out: Interleukin-8 (IL8), CXCL8 (gene 3576); experiment: BSK_MyoF_IL8: BioMAP Diversity Plus: MyoF Assay for Interleukin-8 (IL8) Biomarker Activity (AID 2284261); conditions: primary human lung fibroblasts
In short: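 Human lung fibroblast (MyoF system) cultures dosed for 24 h, then IL-8 measured by ELISA. Response taken relative to DMSO; parallel SRB total-protein staining for cytotoxicity.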

[14] = read-out: Decorin, DCN (gene 1634); experiment: BSK_MyoF_Decorin: BioMAP Diversity Plus: MyoF Assay for Decorin Biomarker Activity (AID 2284265); conditions: primary human lung fibroblasts
In short: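 Human lung fibroblast cultures were dosed for 24 h, and decorin was then measured by ELISA. Parallel cultures were stained with sulforhodamine B for total protein as a cytotoxicity check. Gain of signal was fitted relative to DMSO.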

[15] = BSK_MyoF_SRB: Viability Assessment in the BioMAP Diversity Plus: MyoF Assay (AID 2284267); conditions: primary human lung fibroblasts;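 also: total protein by SRB absorbance in parallel cultures as cytotoxicity measure; cells assessed 24 h after compound addition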
In short: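 Lung fibroblast cultures, 24 h post-dose; fix 10% TCA, stain 0.1% SRB, read 560 nm. Signal = total protein as cytotoxicity measure; fitted relative to DMSO negative control.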

[16] = biological target: Nuclear receptor subfamily 1 group I member 2 (Homo sapiens) (UniProt O75469); experiment: NVS_NR_hPXR: NovaScreen (NVS) Nuclear Receptor Binding Assay for human Pregnane X Receptor (PXR) (AID 2283365; active = hit-call score of the fitted dose curve at least 0.9, where 1 is the maximum;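 also: a drop in FRET signal versus DMSO baseline means the compound binds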)
Nuclear receptor subfamily 1 group I member 2 (Homo sapiens), sequence (O75469 whole entry, looked up): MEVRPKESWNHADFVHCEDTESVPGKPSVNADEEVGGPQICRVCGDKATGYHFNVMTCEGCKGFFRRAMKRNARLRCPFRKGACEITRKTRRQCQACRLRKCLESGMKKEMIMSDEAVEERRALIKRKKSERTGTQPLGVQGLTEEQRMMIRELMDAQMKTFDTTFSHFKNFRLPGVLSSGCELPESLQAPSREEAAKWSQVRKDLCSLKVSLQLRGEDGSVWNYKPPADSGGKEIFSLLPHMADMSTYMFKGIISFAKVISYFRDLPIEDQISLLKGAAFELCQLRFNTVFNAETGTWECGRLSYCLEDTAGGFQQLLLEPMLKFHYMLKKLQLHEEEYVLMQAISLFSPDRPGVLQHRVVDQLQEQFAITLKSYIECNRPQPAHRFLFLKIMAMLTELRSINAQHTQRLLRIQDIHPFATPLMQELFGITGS
In short: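 Cell-free TR-FRET binding assay with extracted human PXR protein, read 2 h after dosing. Primary screen run in duplicate at 25 uM, actives followed in concentration series; loss of signal fitted against DMSO baseline.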

[17] = system: Thyroperoxidase (TPO), gene 54314; experiment: CCTE_Simmons_AUR_rTPO: CCTE's Amplex UltraRed Assay for Thyroperoxidase (TPO) Inhibition, Simmons Lab (AID 2283662; active = hit-call score of the fitted dose curve at least 0.9, where 1 is the maximum;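 also: potency for loss of signal meaning inhibition of peroxidase activity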)
In short: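 Cell-free peroxidase activity assay using rat thyroid gland microsomes with excess H2O2 (300 uM) and 25 uM Amplex UltraRed. Compounds tested from 5 nM to 87.5 uM; fluorescence measured after 30 min at 37C, analysed relative to DMSO baseline.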

[18] = biological target: Retinoic acid receptor alpha (Homo sapiens) (UniProt P10276); experiment: ATG_RARa_TRANS: Attagene TRANS-FACTORIAL HepG2 Assay for human Retinoic Acid Receptor alpha (RARa) (AID 2283005; active = hit-call score of the fitted dose curve at least 0.9, where 1 is the maximum)
Retinoic acid receptor alpha (Homo sapiens), sequence (P10276 whole entry, looked up, the tested form may be a part): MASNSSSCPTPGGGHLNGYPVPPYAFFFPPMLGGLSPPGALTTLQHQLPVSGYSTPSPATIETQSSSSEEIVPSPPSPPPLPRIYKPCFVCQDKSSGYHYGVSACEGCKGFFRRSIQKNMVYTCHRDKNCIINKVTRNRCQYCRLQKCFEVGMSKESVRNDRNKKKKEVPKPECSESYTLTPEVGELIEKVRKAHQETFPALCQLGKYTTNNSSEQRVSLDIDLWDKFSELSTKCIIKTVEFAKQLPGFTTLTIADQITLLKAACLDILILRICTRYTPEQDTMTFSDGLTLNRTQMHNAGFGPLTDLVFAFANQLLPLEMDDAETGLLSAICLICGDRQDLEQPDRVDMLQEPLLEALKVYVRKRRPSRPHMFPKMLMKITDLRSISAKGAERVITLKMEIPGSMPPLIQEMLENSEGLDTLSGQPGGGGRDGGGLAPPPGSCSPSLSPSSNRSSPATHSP
In short: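 Reporter transcripts, measured by RT-PCR with fluorescent labeling and capillary electrophoresis after 24 h dosing, reflect activity of an exogenous human RARa–GAL4 fusion in transiently transfected HepG2. Fitted for increase relative to DMSO.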

[19] = biological target: human Retinoic Acid Receptor gamma (RARg), RARG (gene 5916) (UniProt P13631); experiment: ATG_RARg_TRANS: Attagene TRANS-FACTORIAL HepG2 Assay for human Retinoic Acid Receptor gamma (RARg) (AID 2283009; active = hit-call score of the fitted dose curve at least 0.9, where 1 is the maximum)
human Retinoic Acid Receptor gamma (RARg), RARG (gene 5916), sequence (P13631 whole entry, looked up, the tested form may be a part): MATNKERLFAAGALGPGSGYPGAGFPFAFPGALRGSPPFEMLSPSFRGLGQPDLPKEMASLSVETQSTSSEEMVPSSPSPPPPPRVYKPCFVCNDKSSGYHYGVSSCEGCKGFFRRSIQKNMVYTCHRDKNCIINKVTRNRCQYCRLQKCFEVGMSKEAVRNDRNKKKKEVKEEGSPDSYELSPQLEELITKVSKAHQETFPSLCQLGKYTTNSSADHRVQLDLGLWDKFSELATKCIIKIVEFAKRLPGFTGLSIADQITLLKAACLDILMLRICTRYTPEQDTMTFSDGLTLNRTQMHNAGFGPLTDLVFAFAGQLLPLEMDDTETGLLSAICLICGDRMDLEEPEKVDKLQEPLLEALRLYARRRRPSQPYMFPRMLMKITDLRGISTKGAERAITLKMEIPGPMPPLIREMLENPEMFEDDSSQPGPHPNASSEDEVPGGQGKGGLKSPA
In short: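 Readout: reporter transcript levels via RT-PCR, 6-FAM primer-extension labelling, HpaI digestion and capillary electrophoresis. Cells: HepG2 carrying transfected RARg-GAL4 chimera plus UAS reporter set. Dosing 24 h; DMSO negative control.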

[20] = biological target: human Retinoic Acid Receptor beta (RARb), RARB (gene 5915) (UniProt P10826); experiment: ATG_RARb_TRANS: Attagene TRANS-FACTORIAL HepG2 Assay for human Retinoic Acid Receptor beta (AID 2283004; active = hit-call score of the fitted dose curve at least 0.9, where 1 is the maximum)
human Retinoic Acid Receptor beta (RARb), RARB (gene 5915), sequence (P10826 whole entry, looked up, the tested form may be a part): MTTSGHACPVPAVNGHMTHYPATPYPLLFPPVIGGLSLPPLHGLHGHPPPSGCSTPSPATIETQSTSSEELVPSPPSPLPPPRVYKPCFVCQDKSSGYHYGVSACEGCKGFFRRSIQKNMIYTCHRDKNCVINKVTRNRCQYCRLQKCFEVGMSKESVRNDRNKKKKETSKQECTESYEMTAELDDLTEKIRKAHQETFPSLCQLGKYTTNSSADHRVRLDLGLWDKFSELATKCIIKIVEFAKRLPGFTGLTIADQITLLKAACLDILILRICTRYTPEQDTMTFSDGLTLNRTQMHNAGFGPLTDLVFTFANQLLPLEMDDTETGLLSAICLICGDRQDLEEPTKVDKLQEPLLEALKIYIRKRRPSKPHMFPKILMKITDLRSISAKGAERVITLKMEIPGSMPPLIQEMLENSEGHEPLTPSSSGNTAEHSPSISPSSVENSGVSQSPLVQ
In short: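 HepG2 cells were transiently transfected with GAL4-UAS reporter units that report activity of exogenous chimeric NR-Gal4 proteins, then exposed to compound for 24 h. Reporter mRNA was quantified by RT-PCR with capillary electrophoresis fluorescence, as gain of signal over DMSO.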

Measured: AC50

Tumor necrosis factor (Homo sapiens), sequence (P01375 whole entry, looked up): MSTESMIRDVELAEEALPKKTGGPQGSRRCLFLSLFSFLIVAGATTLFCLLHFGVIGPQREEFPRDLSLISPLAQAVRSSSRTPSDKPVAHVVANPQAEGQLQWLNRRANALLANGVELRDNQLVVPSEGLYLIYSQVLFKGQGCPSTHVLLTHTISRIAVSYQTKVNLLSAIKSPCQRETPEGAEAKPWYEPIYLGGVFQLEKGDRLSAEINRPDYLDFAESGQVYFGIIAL

CC(C)(C)C(O)C(Oc1ccc(-c2ccccc2)cc1)n1cncn1 (configuration not stated)
inactive: [1] | [2] | [3] | [4] | [6] | [12] | [13]
active: [5] 17.9 µM | [7] 30 µM | [8] 36.9 µM | [9] 34.5 µM | [10] 20 µM | [11] 33.6 µM | [14] 36.5 µM | [15] 32 µM

CC(=O)/C=C/c1ccccc1
active: [5] 27.2 µM | [6] 20 µM | [10] 20 µM
inactive: [7] | [8] | [9] | [11] | [12] | [13] | [14] | [15]

C[C@]12CCC(=O)C(O)=C1CC[C@@H]1[C@@H]2CC[C@]2(C)C(=O)CC[C@@H]12
active: [1] 9.42 µM

CC(C)C(=O)Cl
inactive: [2]

CCc1cc(C)cc(CC)c1-c1c(OC(=O)C(C)(C)C)n2n(c1=O)CCOCC2
inactive: [3] | [5] | [6] | [7] | [8] | [10] | [11] | [12] | [13] | [14] | [15]
active: [9] 20 µM

CSc1nc(N=[N+]=[N-])nc(NC(C)C)n1
inactive: [1]

Oc1ccc(C2(c3ccc(O)cc3)c3ccccc3-c3ccccc32)cc1
inactive: [1]

CCCCCCCCCCCCCCCC[N+](C)(C)C
active: [3] 12.3 µM | [16] 0.899 µM | [17] 51.5 µM

O=CNC(N1CCN(C(NC=O)C(Cl)(Cl)Cl)CC1)C(Cl)(Cl)Cl (configuration not stated)
inactive: [1] | [4]

CC(C)COP(=O)(OCC(C)C)OCC(C)C
inactive: [5] | [6] | [7] | [8] | [9] | [10] | [11] | [12] | [13] | [14] | [15]
active: [3] 25 µM

O=C(O)COc1ccccc1
inactive: [1]

c1ccc(P(c2ccccc2)c2ccccc2)cc1
active: [1] 15.2 µM | [17] 40.2 µM

CCCCCCCCCCCC#N
inactive: [5] | [6] | [10] | [13] | [14]
active: [7] 30.7 µM | [8] 20.6 µM | [9] 26.5 µM | [11] 32.9 µM | [15] 30.5 µM

CC1(C)[C@H](C(=O)O[C@H](C#N)c2cccc(Oc3ccccc3)c2)[C@@H]1C=C(Br)Br
inactive: [2] | [3] | [6] | [7] | [8] | [9] | [11] | [12] | [13] | [14] | [15]
active: [3] 10.1 µM | [5] 23.2 µM and 29.8 µM | [10] 29.1 µM and 20 µM

CCC(C)c1cc(C(C)(C)C)cc(-n2nc3ccccc3n2)c1O (configuration not stated)
inactive: [2]

CNC(=O)Oc1cc(C)c(SC)c(C)c1
active: [1] 8.61 µM | [5] 10.6 µM | [6] 29.7 µM
inactive: [2] | [4] | [7] | [8] | [9] | [10] | [11] | [12] | [13] | [14] | [15]

CCCCOP(=O)(O)OCCCC
inactive: [1] | [2]

O=P1(NCCCl)OCCCN1CCCl (configuration not stated)
inactive: [18] | [5] | [6] | [7] | [8] | [9] | [10] | [11] | [12] | [13] | [14] | [15]

CC(C)c1ccc(O)cc1
active: [17] 2.24 µM

[N-]=[N+]=CC(=O)OC[C@H](N)C(=O)O
inactive: [18]

O=C(NCNC(=O)NC1C(=O)NC(=O)N1CO)NC1C(=O)NC(=O)N1CO (configuration not stated)
inactive: [18] | [19]

C[N+](C)=CCl
inactive: [1] | [18]

c1cc(OCC2CO2)ccc1Cc1ccc(OCC2CO2)cc1 (configuration not stated)
inactive: [2]

C=C(Cl)CCl
inactive: [1] | [19]

CC(C)(c1cc(Cl)c(O)c(Cl)c1)c1cc(Cl)c(O)c(Cl)c1
inactive: [5] | [6] | [10] | [14]
active: [16] 5.12 µM | [17] 19.8 µM | [8] 5.31 µM | [9] 6.18 µM | [11] 30.9 µM | [12] 9.2 µM | [13] 34 µM | [15] 16.5 µM

CCOC(=O)COc1ccc(Cl)cc1Cl
inactive: [20] | [16]

Nc1ccccc1
active: [17] 0.759 µM

N#Cc1cc(I)c(O)c(I)c1
inactive: [2] | [20] | [18] | [19]

c1ccc2c(c1)CCCC2
inactive: [1]

Cc1cc(C)c(C2=C(OC(=O)CC(C)(C)C)C3(CCCC3)OC2=O)c(C)c1
inactive: [1] | [16]
active: [4] 93.1 µM

C=CC(=O)OCCO
active: [4] 26.7 µM

N#CCCCl
inactive: [18]

c1ccc(Nc2ccc3ccccc3c2)cc1
inactive: [4] | [13] | [14]
active: [1] 4.65 µM | [5] 31.5 µM | [6] 20 µM | [7] 31.2 µM | [8] 31 µM | [9] 29 µM | [10] 20 µM | [11] 31 µM | [12] 31.6 µM | [15] 35.5 µM
